EWS-Fli inh = EWS/Fli-driven NR0B1 reporter inhibitors, primary screen, A673 cells, NR0B1 luciferase, luminescence, MLPCN library. 350,000 compounds, 0.67% hits. AID 651661, 2012. inhibition, % at 12.6 µM. viability-normalised;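 active means mean inhibition of at least 50% after viability correction, with every replicate also passing that limit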;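 further: firefly luciferase signal divided by Alamar Blue viability fluorescence both relative to DMSO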
PAX8 reporter = inhibitors of PAX8-driven TPO luciferase reporter, primary screen, RMG-I cells, single concentration; SteadyGlo, 24 h; inhibition, % at 12.6 µM; 360,000 compounds, 1.2% hits;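 active means mean replicate inhibition at least 60% with every replicate also reaching 60%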;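 further: luciferase light reporting Pax8 driven TPO promoter activity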
LGR2 inh = inhibitors of bursicon-induced LGR2 CRE-luciferase signal, primary screen, cell-based, HEK293, CRE-luciferase reporter, bursicon stimulation. Drosophila bursicon receptor LGR2 (rickets). bursicon-stimulated, 4 h. inhibition, % at 9.99 µM. 380,000 compounds, 0.35% hits. AID 720647, 2013;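 active means drop in luminescence signal, shown as inhibition above about 50% in the replicate tests, limit read from the data, passing the limit was not always enough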;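 further: agonist challenge used bursicon conditioned medium at about half maximal strength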
TWEAK-Fn14 inh = inhibitors of TWEAK-Fn14 signaling, primary screen, luciferase reporter cells, uHTS. TWEAK-stimulated Fn14 reporter cells, luciferase luminescence, 8 h. inhibition, % at 10 µM. 360,000 compounds, 2% hits. AID 1159606, 2016; in the data active means inhibition above about 50%
TROY NFkB inh = inhibitors of TROY-driven NF-kB signaling, primary screen, Q293 LMP1-TROYcd cells, NF-kB luciferase, uHTS; inhibition, % at 10 µM; Q293 LMP1-TROYcd NF-kB luciferase reporter, 4 h; 360,000 compounds, 0.98% hits;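 active means compounds whose plate-normalised and pattern-corrected inhibition of the luciferase reporter signal at the single screening dose is 50% or more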
EBV LMP1 NFkB = EBV LMP1-driven NF-kappaB luciferase reporter inhibitors, primary screen, cell-based, luminescence, single point | LMP1-induced NF-kappaB luciferase reporter cells | inhibition, % at 12.5 µM | 350,000 compounds, 0.69% hits; in the data active means inhibition above about 41%
Large screens that a line does not name were inactive. This is a sample that favours compounds with a hit; in the whole collection about 3.2% have one here.

C[C@H](CO)N1C[C@H](C)[C@@H](CN(C)Cc2ccc(C(=O)Nc3ccccc3N)cc2)Oc2ccc(NC(=O)Nc3ccc(F)cc3)cc2C1=O	none (no result: PAX8 reporter, TWEAK-Fn14 inh, TROY NFkB inh, EBV LMP1 NFkB)
Cc1cccc(/C(N)=N/OC(=O)c2ccc3c(c2)OCO3)c1	LGR2 inh 53.6, TWEAK-Fn14 inh 62.8 (no result: EWS-Fli inh)
CC=Cc1ccc2n(c1=O)C[C@H]1[C@H](CO)[C@@H](C(=O)NCCC)[C@@H]2N1C(=O)c1ccccc1 (mixture of isomers)	none (no result: TWEAK-Fn14 inh, TROY NFkB inh, EBV LMP1 NFkB)
Cc1ccc(S(=O)(=O)N2C[C@@H](O)COC[C@H]3O[C@@H](CC(=O)NCC4CCCCC4)CC[C@@H]32)cc1	none (no result: TWEAK-Fn14 inh, TROY NFkB inh, EBV LMP1 NFkB)
Cc1ccccc1NC(=O)N1CCCC(c2nc(-c3ccc(C(C)C)cc3)no2)C1 (configuration not stated)	TWEAK-Fn14 inh 55, TROY NFkB inh 74 (no result: PAX8 reporter, LGR2 inh)
O=C(c1cn(Cc2ccccc2)nc1-c1ccccc1)N1CCN(c2ccccn2)CC1	EWS-Fli inh 54
C[C@H](O)C#Cc1cnc2c(c1)C(=O)N([C@@H](C)CO)C[C@H](C)[C@@H](CN(C)CC1CCCCC1)O2	none (no result: PAX8 reporter, TWEAK-Fn14 inh, TROY NFkB inh, EBV LMP1 NFkB)
C[C@H](NC(=O)[C@H]1[C@H](CO)[C@H]2Cn3c(ccc(-c4ccncc4)c3=O)[C@H]2N1C)c1ccccc1	none (no result: TWEAK-Fn14 inh, TROY NFkB inh, EBV LMP1 NFkB)
O=C1NC(=S)S/C1=C\C=C\c1ccc([N+](=O)[O-])o1	EWS-Fli inh 69.9, TWEAK-Fn14 inh 50.1
CCc1nnc(NC(=O)Nc2ccccc2OC)s1	none (no result: EWS-Fli inh, LGR2 inh)
CCCC(=O)NC(c1ccc(Cl)cc1Cl)c1ccc2cccnc2c1O (configuration not stated)	PAX8 reporter 80.2, EBV LMP1 NFkB 62.8
O=c1c2c(nc3c(-c4cccc5ccccc45)c[nH]n13)CCC2	none (no result: EWS-Fli inh, PAX8 reporter)
C[C@@H]1CCCCO[C@@H](CN(C)C(=O)Nc2ccc(C(F)(F)F)cc2)[C@@H](C)CN([C@H](C)CO)C(=O)c2cc(NC(=O)Nc3ccc(F)cc3)ccc2O1	none (no result: PAX8 reporter, TWEAK-Fn14 inh, TROY NFkB inh, EBV LMP1 NFkB)
O=C(N/N=C/c1cc([N+](=O)[O-])ccc1O)NC12CC3CC(CC(C3)C1)C2	TWEAK-Fn14 inh 93, TROY NFkB inh 85 (no result: LGR2 inh)
CCCC(=O)NC(c1ccc(C)cc1)c1ccc2cccnc2c1O (configuration not stated)	EBV LMP1 NFkB 62.5 (no result: EWS-Fli inh, PAX8 reporter, LGR2 inh)
COc1cccc(-c2nn(C)c3sc(C(=O)N4CCN(c5ccccn5)CC4)cc23)c1	TWEAK-Fn14 inh 69, TROY NFkB inh 62 (no result: EWS-Fli inh, PAX8 reporter, LGR2 inh)
CC[N+]1(C)CCC(O)(c2ccc(OC)cc2)C(C(=O)c2ccc(OC)cc2)C1 (configuration not stated)	PAX8 reporter 76
Cc1ccc(-c2ccc([C@@H]3[C@H](CO)N4CCCCN(C(=O)c5ccc(F)cc5)C[C@@H]34)cc2)cc1	PAX8 reporter 72.0 (no result: TWEAK-Fn14 inh, TROY NFkB inh, EBV LMP1 NFkB)
CN(C)S(=O)(=O)c1ccc2nc(NC(=O)c3cccnc3)sc2c1	none (no result: EWS-Fli inh, LGR2 inh)
COC(=O)N1C(=O)[C@@](c2ccccc2)(C2CCCCC2)N1C(=O)OC	TWEAK-Fn14 inh 73
COc1ccccc1C#Cc1ccc2c(c1)O[C@H](CN(C)Cc1ccccc1)[C@@H](C)CN([C@@H](C)CO)S2(=O)=O	none (no result: PAX8 reporter, TWEAK-Fn14 inh, TROY NFkB inh, EBV LMP1 NFkB)
COC(CNC(=O)c1ccc(N2CCC3(CC2)OCCO3)c([N+](=O)[O-])c1)OC	EBV LMP1 NFkB 51 (no result: LGR2 inh)
OCCOCCN1CCN(C2=Nc3ccccc3Sc3ccccc32)CC1	none
